Measured values from paper PMC7862700, “An all-to-all approach to the identification of sequence-specific readers for epigenetic DNA modifications on cytosine”.

Columns and labels:
Test in all cases: DAPPL (digital affinity profiling via proximity ligation, sequencing); 10 mM Tris-HCl pH 7.5, 50 mM NaCl, 1 mM DTT, 4% glycerol, room temperature, 30 min; GST-TFs on glutathione beads, 16-mer random dsDNA library, 0.1% formaldehyde crosslink after washing; high values mean tight binding
Details in all cases: protein: recombinant; tags: N-terminal GST; dsDNA, one strand shown
FLI1 = target: T1, FLI1 (Homo sapiens, UniProt Q01543 1-452)
T1 sequence: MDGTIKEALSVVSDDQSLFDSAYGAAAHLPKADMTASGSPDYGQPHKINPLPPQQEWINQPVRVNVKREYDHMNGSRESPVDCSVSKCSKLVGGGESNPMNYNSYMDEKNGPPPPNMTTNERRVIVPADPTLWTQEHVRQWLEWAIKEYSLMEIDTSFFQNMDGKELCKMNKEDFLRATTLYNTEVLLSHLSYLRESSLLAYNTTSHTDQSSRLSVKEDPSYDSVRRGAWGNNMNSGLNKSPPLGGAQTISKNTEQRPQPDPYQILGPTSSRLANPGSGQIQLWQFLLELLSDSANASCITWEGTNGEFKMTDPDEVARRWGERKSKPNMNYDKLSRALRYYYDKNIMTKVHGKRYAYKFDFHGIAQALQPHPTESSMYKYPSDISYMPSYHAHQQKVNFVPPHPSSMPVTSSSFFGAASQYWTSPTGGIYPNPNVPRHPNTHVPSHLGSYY
Method in brief: (§1)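 Pools were built from human transcription factors expressed in yeast as GST fusions, captured on glutathione beads and DNA-barcoded, along with a tag-only sample. Incubation with 200 nmole of a 16-mer random double-stranded DNA library lasted 30 min at room temperature in Tris/NaCl/DTT/glycerol buffer, and was followed by washing, 0.1% formaldehyde crosslinking, proximity ligation, PCR amplification and Illumina NextSeq500 sequencing. Binding signal is the quotient of each hexamer's read frequency for a factor and its frequency for the tag-only sample.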

ELK1 = target: T2, ELK1 (Homo sapiens, UniProt P19419 1-428)
T2 sequence: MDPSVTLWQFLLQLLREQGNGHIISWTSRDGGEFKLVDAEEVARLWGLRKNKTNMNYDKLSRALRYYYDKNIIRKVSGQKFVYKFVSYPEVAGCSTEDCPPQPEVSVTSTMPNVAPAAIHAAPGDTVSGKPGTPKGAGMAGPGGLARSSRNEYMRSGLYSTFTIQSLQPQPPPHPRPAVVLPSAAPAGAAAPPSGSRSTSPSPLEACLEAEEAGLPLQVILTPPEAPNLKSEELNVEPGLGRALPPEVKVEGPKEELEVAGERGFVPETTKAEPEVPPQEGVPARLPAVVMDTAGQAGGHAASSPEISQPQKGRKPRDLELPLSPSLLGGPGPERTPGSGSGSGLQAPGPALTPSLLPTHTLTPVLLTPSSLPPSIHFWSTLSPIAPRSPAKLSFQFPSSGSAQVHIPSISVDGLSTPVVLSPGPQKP
Method in brief: as §1

GABPA = target: T3, GABPA (Homo sapiens, UniProt Q06546 1-454)
T3 sequence: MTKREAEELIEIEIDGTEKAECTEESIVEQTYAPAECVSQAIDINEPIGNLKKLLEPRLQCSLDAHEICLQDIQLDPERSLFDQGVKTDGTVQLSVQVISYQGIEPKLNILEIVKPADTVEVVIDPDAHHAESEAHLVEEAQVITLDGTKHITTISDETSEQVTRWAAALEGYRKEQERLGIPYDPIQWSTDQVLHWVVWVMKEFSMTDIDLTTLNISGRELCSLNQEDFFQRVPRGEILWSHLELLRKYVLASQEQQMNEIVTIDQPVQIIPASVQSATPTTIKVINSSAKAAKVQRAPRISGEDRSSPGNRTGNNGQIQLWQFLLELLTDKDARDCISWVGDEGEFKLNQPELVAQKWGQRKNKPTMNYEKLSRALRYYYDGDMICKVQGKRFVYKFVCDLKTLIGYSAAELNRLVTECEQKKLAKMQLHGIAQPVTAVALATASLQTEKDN
Method in brief: as §1

ERG = target: T4, ERG (Homo sapiens, UniProt P11308 1-479)
T4 sequence: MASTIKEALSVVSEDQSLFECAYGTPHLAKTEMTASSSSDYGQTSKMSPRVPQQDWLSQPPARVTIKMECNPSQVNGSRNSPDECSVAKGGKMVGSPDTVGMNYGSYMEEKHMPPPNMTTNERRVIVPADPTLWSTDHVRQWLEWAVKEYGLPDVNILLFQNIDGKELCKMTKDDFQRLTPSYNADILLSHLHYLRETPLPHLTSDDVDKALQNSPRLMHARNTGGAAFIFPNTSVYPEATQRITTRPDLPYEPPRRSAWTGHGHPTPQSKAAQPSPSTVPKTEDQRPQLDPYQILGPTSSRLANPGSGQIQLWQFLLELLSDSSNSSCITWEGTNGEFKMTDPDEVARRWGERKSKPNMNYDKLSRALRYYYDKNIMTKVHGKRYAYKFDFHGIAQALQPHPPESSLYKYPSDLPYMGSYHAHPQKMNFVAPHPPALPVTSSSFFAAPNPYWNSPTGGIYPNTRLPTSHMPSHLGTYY
Method in brief: as §1

ELF1 = ELF1 (Homo sapiens, UniProt P32519 1-619)
Chain of ELF1 (P32519 whole entry): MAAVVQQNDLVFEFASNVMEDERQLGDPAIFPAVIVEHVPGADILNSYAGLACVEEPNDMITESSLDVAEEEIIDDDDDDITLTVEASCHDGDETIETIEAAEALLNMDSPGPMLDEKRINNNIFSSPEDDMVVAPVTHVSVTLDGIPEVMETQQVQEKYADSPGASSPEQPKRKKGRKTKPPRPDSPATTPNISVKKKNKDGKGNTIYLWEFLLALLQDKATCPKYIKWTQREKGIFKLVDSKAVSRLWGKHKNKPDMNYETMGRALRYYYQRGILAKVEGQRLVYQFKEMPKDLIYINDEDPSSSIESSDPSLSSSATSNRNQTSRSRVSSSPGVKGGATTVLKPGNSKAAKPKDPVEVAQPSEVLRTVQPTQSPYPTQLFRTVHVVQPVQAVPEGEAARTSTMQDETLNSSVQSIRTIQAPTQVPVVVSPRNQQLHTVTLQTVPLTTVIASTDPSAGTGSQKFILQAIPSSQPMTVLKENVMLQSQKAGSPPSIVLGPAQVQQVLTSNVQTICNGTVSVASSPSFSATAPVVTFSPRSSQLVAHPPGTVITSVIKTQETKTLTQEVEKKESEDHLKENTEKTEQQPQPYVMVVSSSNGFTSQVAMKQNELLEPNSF
Method in brief: as §1

EHF = target: T5, EHF (Homo sapiens, UniProt Q9NZC4 1-300)
T5 sequence: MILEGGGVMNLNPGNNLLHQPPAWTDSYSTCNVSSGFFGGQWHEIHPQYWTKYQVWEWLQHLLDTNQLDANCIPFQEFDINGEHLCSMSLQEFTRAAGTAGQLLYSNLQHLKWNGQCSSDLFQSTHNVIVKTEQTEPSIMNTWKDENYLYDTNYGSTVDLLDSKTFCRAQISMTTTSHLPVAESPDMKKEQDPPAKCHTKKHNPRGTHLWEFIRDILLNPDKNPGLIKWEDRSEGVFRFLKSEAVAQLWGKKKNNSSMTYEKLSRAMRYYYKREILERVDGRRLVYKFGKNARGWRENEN
Method in brief: as §1

SPI1 = SPI1 (Homo sapiens, UniProt P17947 1-270)
Method in brief: as §1

SPIB = SPIB (Homo sapiens, UniProt Q01892 1-262)
Chain of SPIB (Q01892 whole entry): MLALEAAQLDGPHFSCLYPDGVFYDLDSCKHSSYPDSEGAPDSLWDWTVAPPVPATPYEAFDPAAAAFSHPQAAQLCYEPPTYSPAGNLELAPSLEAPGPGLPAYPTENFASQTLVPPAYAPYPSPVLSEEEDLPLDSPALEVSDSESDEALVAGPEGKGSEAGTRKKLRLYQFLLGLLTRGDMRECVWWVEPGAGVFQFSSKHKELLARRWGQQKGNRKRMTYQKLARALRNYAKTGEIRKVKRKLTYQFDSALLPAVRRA
Method in brief: as §1

FEV = target: T6, FEV (Homo sapiens, UniProt Q99581 1-238)
T6 sequence: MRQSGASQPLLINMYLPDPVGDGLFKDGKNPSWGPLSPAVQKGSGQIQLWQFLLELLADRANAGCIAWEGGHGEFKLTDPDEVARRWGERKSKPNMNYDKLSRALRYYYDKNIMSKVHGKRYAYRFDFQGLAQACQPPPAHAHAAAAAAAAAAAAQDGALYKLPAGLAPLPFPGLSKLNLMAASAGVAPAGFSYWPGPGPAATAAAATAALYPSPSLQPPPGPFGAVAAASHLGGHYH
Method in brief: as §1

ETV5 = ETV5 (Homo sapiens, UniProt P41161 1-510)
Chain of ETV5 (P41161 whole entry): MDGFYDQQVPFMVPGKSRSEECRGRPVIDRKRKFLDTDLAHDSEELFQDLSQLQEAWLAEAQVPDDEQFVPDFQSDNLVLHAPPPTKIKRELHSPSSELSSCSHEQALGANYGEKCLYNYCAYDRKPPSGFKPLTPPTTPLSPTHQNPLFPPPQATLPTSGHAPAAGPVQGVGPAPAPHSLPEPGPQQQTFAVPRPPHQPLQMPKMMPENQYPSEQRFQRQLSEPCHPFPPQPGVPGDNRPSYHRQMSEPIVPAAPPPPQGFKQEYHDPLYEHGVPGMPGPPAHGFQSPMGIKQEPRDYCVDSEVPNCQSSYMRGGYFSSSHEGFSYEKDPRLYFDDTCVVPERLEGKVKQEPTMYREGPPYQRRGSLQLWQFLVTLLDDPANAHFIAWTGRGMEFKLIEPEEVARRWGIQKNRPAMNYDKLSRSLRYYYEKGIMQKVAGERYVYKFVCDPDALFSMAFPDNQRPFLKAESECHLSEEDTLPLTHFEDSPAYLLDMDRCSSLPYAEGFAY
Method in brief: as §1

SPIC = target: T7, SPIC (Homo sapiens, UniProt Q8N5J4 1-248)
T7 sequence: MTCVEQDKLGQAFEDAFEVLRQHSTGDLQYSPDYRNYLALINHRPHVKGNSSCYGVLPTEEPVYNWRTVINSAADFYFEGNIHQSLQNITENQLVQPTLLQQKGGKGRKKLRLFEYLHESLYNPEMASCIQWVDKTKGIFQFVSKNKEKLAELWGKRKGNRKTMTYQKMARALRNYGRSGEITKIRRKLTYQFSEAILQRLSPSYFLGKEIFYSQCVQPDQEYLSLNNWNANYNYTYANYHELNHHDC
Method in brief: as §1

ELF4 = ELF4 (Homo sapiens, UniProt Q99607 1-663)
Chain of ELF4 (Q99607 whole entry): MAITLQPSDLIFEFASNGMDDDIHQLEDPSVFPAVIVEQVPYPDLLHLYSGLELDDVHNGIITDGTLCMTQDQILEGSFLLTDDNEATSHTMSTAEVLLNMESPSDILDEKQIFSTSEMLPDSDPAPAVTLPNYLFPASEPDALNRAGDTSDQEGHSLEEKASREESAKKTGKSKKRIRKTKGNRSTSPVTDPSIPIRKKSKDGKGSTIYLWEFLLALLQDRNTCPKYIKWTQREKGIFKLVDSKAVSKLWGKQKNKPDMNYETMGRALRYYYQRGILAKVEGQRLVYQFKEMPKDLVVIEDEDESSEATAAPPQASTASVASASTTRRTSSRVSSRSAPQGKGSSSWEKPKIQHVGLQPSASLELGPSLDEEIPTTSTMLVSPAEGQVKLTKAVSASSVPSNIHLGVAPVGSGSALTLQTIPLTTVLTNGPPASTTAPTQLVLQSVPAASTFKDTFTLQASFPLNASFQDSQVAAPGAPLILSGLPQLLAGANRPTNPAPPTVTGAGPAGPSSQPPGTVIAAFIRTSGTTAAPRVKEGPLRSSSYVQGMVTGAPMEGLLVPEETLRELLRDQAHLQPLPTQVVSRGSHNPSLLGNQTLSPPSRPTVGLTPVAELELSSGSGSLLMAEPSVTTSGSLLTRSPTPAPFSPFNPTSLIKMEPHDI
Method in brief: as §1

ELK4 = target: T8, ELK4 (Homo sapiens, UniProt P28324-2 1-405)
T8 sequence: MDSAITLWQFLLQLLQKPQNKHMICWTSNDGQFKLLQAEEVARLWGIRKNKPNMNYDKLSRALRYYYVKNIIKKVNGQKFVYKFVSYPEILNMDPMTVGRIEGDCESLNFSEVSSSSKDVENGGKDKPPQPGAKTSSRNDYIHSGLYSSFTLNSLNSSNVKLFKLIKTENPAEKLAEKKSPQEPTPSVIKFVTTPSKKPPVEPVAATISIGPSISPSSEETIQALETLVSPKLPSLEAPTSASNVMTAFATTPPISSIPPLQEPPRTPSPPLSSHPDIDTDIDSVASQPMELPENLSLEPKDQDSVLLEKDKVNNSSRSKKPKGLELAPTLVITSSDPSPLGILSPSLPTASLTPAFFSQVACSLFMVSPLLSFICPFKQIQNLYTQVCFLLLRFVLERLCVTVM
Method in brief: as §1

ETV2 = target: T9, ETV2 (Homo sapiens, UniProt O00321 1-342)
T9 sequence: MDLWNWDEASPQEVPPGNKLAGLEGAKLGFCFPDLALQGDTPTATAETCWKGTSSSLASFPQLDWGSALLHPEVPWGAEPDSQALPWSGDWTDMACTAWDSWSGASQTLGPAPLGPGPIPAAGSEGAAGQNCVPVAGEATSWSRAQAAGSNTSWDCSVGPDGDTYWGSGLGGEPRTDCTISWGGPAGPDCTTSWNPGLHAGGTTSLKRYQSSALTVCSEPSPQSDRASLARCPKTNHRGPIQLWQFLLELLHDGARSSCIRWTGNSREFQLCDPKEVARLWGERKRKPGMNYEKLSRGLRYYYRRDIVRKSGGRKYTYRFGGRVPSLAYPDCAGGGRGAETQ
Method in brief: as §1

ELF3 = target: T10, ELF3 (Homo sapiens, UniProt P78545 1-371)
T10 sequence: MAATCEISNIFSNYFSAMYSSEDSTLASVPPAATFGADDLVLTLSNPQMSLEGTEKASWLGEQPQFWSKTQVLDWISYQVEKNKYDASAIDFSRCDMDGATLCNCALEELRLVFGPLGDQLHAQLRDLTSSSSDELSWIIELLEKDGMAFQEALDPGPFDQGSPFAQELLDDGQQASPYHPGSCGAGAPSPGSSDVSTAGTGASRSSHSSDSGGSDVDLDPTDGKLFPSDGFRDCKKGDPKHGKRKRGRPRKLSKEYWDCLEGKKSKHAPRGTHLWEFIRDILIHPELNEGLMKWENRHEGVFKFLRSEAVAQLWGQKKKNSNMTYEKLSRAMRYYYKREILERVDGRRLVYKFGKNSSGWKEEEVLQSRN
Method in brief: as §1

ETV1 = ETV1 (Homo sapiens, UniProt P50549 1-477)
Chain of ETV1 (P50549 whole entry): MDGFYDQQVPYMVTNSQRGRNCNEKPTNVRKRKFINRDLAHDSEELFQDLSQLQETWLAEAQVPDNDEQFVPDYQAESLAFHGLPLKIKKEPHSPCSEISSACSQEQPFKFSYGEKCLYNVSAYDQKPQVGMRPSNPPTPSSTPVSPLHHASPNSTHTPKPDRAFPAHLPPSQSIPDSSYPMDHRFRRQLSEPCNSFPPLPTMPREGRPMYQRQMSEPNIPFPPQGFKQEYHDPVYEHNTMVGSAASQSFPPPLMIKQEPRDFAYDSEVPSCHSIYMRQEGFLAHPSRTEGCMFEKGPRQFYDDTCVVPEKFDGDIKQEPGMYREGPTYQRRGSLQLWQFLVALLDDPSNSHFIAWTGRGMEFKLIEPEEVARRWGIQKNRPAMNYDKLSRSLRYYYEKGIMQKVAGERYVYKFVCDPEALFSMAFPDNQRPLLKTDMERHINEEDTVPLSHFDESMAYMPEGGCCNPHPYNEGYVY
Method in brief: as §1

ELK3 = target: T11, ELK3 (Homo sapiens, UniProt P41970 1-407)
T11 sequence: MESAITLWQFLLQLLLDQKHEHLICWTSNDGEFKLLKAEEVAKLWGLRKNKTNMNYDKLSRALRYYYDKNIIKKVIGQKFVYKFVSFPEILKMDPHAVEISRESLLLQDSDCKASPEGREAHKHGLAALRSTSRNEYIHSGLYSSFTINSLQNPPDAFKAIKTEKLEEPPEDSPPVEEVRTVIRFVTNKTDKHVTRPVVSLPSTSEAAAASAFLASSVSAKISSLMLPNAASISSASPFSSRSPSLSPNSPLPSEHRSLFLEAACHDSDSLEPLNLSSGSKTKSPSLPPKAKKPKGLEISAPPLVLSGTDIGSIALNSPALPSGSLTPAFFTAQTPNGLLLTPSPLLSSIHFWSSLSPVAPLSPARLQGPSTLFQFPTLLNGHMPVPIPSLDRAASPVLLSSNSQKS
Method in brief: as §1

CCGCGT
binding signal (FLI1): 1.29 fold enrichment (6-mer frequency, TF over GST control)
binding signal (ELK1): 1.11 fold enrichment (6-mer frequency, TF over GST control)
binding signal (GABPA): 1.06 fold enrichment (6-mer frequency, TF over GST control)
binding signal (ERG): 1.13 fold enrichment (6-mer frequency, TF over GST control)
binding signal (ELF1): 1.1 fold enrichment (6-mer frequency, TF over GST control)
binding signal (EHF): 1.18 fold enrichment (6-mer frequency, TF over GST control)
binding signal (SPI1): 1.12 fold enrichment (6-mer frequency, TF over GST control)
binding signal (SPIB): 1.16 fold enrichment (6-mer frequency, TF over GST control)
binding signal (FEV): 1.13 fold enrichment (6-mer frequency, TF over GST control)
binding signal (ETV5): 1.12 fold enrichment (6-mer frequency, TF over GST control)
binding signal (SPIC): 1.12 fold enrichment (6-mer frequency, TF over GST control)
binding signal (ELF4): 1.18 fold enrichment (6-mer frequency, TF over GST control)
binding signal (ELK4): 1.24 fold enrichment (6-mer frequency, TF over GST control)
binding signal (ETV2): 1.4 fold enrichment (6-mer frequency, TF over GST control)
binding signal (ELF3): 1.16 fold enrichment (6-mer frequency, TF over GST control)
binding signal (ETV1): 1.13 fold enrichment (6-mer frequency, TF over GST control)

TGCCAC
binding signal (FLI1): 1.21 fold enrichment (6-mer frequency, TF over GST control)
binding signal (ELK1): 1.2 fold enrichment (6-mer frequency, TF over GST control)
binding signal (GABPA): 1.14 fold enrichment (6-mer frequency, TF over GST control)
binding signal (ERG): 1.26 fold enrichment (6-mer frequency, TF over GST control)
binding signal (ELF1): 1.18 fold enrichment (6-mer frequency, TF over GST control)
binding signal (EHF): 1.23 fold enrichment (6-mer frequency, TF over GST control)
binding signal (SPI1): 1.21 fold enrichment (6-mer frequency, TF over GST control)
binding signal (SPIB): 1.13 fold enrichment (6-mer frequency, TF over GST control)
binding signal (ELK3): 1.23 fold enrichment (6-mer frequency, TF over GST control)
binding signal (FEV): 1.32 fold enrichment (6-mer frequency, TF over GST control)
binding signal (ETV5): 1.14 fold enrichment (6-mer frequency, TF over GST control)
binding signal (SPIC): 1.19 fold enrichment (6-mer frequency, TF over GST control)
binding signal (ELF4): 1.26 fold enrichment (6-mer frequency, TF over GST control)
binding signal (ELK4): 1.42 fold enrichment (6-mer frequency, TF over GST control)
binding signal (ETV2): 1.14 fold enrichment (6-mer frequency, TF over GST control)
binding signal (ELF3): 1.44 fold enrichment (6-mer frequency, TF over GST control)
binding signal (ETV1): 1.26 fold enrichment (6-mer frequency, TF over GST control)
